Measured values reported in the supplement of paper PMC6555819.

tested on: FXR:RXRa (NR concentration 270 nM, RXRa partner concentration 90 nM); assay: PBM binding z-score (relative to random genomic background probes); higher = stronger binding; sequences stand for … in GC…GCGATTGACAGCGTAGAATGAAGG
In short: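 Scanned fluorescence from custom Agilent 4×180K protein-binding microarrays was regression-normalized. Binding z-scores use random background probes as reference. Ligand-free nuclear receptor dimers were incubated on the arrays for 1 h and detected with antibodies against each partner (one per run).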

Row | Sequence | PBM binding z-score
1 | CGATCTAGGTCACCAGGACAGTGAAGAGGTTGGA | 3.81
2 | CGAACTAGATCACCAGGACAGTGAAGAGGTTGGA | -0.196
3 | CGAACTAGGTCACCTGGACAGTGAAGAGGTTGGA | 3.92
4 | ATATGTAGGTTAGGGTCTTTCAGAAAGTAGGGAA | 1.38
5 | CGAACTAGGTCAAAGGACAGTGGAAGGCGACGTA | 3.72
6 | CGAACTAGGTCACCAGGACAGTGCAGAGGTTGGA | 4.04
7 | CGAACTAGGTCAAAGGACAGTGATAGGCGACGTA | 3.8
8 | ATATGTAGGTTAGTGTCATTCAGAAAGTAGGGAA | 1
9 | CGTACTAGGTCACCAGGACAGTGAAGAGGTTGGA | 3.85
10 | ATATGTAGGTTAGGCTCATTCAGAAAGTAGGGAA | -0.281
11 | ATATGCAGGTTAGGGTCATTCAGAAAGTAGGGAA | 4.84
12 | CGAACTAGGTCACCAGGAGAGTGAAGAGGTTGGA | 3.86
13 | CGAACTAGGTCAAATGACAGTGAAAGGCGACGTA | 4.96
14 | CGAACTAGGTCAAAGGACAGTGACAGGCGACGTA | 4.22
15 | ATAAGTAGGTTAGGGTCATTCAGAAAGTAGGGAA | 4.83
16 | CGAACTAGGTCACCAGGACAGTAAAGAGGTTGGA | 4.28
17 | ATATGTAGGTGAGGGTCATTCAGAAAGTAGGGAA | 3.06
18 | CGAACTAGGTCAGCAGGACAGTGAAGAGGTTGGA | 1.24
19 | CGAACTAGGTCAAAGGACAATGAAAGGCGACGTA | 3.98
20 | CGATCTAGGTCAAAGGACAGTGAAAGGCGACGTA | 4

Row | Sequence | PBM binding z-score
21 | ATATGTAGGTTAGAGTCATTCAGAAAGTAGGGAA | 0.573
22 | CGAACTAGGTCACCAGGACAGTGAAGAGGTTGGA | 3.86
23 | ATATGTAGGCTAGGGTCATTCAGAAAGTAGGGAA | 3.72
24 | CGAACTTGGTCACCAGGACAGTGAAGAGGTTGGA | 0.102
25 | ATATGTAGGTTAGGGGCATTCAGAAAGTAGGGAA | 1.64
26 | ATATGTAGGTTAGGGTCATTAAGAAAGTAGGGAA | 4.6
27 | ATATGTAGGTTTGGGTCATTCAGAAAGTAGGGAA | 1.74
28 | ATATGTAAGTTAGGGTCATTCAGAAAGTAGGGAA | 4.8
29 | ATATGAAGGTTAGGGTCATTCAGAAAGTAGGGAA | 5.27
30 | CGAACTAGGTCAATGGACAGTGAAAGGCGACGTA | 3.01
31 | CGAACTAGGTAACCAGGACAGTGAAGAGGTTGGA | -0.0198
32 | ATATGGAGGTTAGGGTCATTCAGAAAGTAGGGAA | 5.28
33 | CGAACTAGGTCACCAGGGCAGTGAAGAGGTTGGA | 3.67
34 | CGAACTAGGTCACCAGGACATTGAAGAGGTTGGA | 4.15
35 | CGAACTAGGTCAAAGGACAGCGAAAGGCGACGTA | 4.22
36 | CGAACTAGGCCACCAGGACAGTGAAGAGGTTGGA | -0.158
37 | CGAACTAGGGCACCAGGACAGTGAAGAGGTTGGA | -0.211
38 | CCAACTAGGTCACCAGGACAGTGAAGAGGTTGGA | 4.24
39 | CGAACTAGGTCAAAGTACAGTGAAAGGCGACGTA | 4.69
